Records with an inconclusive call do not appear. The source made the active and inactive calls. Unless noted, no stated cut-off is given here; in the data, active means potency below about 10 µM; inactive means the rest.

Data on 40 compounds can be found in PubChem BioAssay (NCATS).

The target of one test is Lysosomal acid glucosylceramidase (Homo sapiens) (UniProt P04062). As to the kind of experiment: Glucocerebrosidase-p2 (AID 348). Further: potency means the concentration at half of the fitted maximal effect. The conditions noted are these: purified GBA, blue fluorogenic substrate, 40 min. The essentials: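 Compounds titrated from 0.6 nM upwards against 0.2 nM enzyme in pH 5.9 citric acid/KH2PO4, taurocholate, tween-20; blue fluorogenic substrate 80 uM, 40 min room temperature, stopped and read Ex 365/Em 440 for AC50.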
Lysosomal acid glucosylceramidase (Homo sapiens), sequence (P04062 whole entry, looked up): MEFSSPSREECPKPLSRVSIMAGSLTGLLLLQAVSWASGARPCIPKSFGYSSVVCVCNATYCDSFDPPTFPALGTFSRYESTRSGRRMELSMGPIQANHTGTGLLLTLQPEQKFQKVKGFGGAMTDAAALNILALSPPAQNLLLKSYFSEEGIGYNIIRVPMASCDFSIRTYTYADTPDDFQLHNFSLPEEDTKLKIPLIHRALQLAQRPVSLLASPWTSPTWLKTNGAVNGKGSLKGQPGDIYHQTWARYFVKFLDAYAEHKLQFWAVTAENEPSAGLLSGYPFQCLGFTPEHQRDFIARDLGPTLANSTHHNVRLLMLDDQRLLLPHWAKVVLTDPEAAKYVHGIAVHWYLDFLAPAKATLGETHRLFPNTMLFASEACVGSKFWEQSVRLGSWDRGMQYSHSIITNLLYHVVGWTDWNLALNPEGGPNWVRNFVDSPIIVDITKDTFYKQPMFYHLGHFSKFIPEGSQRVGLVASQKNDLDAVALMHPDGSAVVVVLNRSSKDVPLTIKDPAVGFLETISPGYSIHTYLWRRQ
`Clc1ccccc1-c1nccc(-n2ccnc2)n1`: the Potency is > 11.4 µM (inactive).
In the case of `Cc1cccc(CNc2ccnc(-c3ccoc3)n2)c1`, the Potency was > 11.4 µM (inactive).
In the case of `c1nc(NC2CCNCC2)c2cc(-c3ccc4c(c3)OCO4)ccc2n1`, the Potency was > 11.4 µM (inactive).
On the same count and under the same terms, to `O=c1c(-c2ccccc2)nc2cnc(Oc3ccccc3)nc2n1Cc1cccs1` belongs > 11.4 µM (inactive); to `COc1ccc(-n2c(=O)c(-c3cn(C)c4ccccc34)nc3cnc(OC)nc32)cc1`, > 11.4 µM (inactive).
For `CN(C)c1ncc2ncc(=O)n(CCC#N)c2n1`, the Potency was > 11.4 µM (inactive).
In the case of `COc1ccccc1CNc1ncncc1-c1ccoc1`, the Potency is > 11.4 µM (inactive).
On the same count and under the same terms, in the case of `COc1ncc2ncc(=O)n(Cc3cccs3)c2n1` it was > 11.4 µM (inactive); in that of `FC(F)(F)c1ccccc1-c1cc(N2CCNCC2)ncn1`, > 11.4 µM (inactive); in that of `CC(=O)NCCNc1nc(-c2ccccc2C(F)(F)F)nc2ccccc12`, > 11.4 µM (inactive).
Same read-out and setting: to `COc1ccccc1CNc1ccnc(-c2ccoc2)n1` belongs > 11.4 µM (inactive).
On the same count and under the same terms, to `Cc1ccccc1-c1cncnc1Nc1ccc(F)cc1` belongs > 11.4 µM (inactive).
In the case of `CN(Cc1ccco1)c1cc(-c2ccccc2Cl)ncn1`, the Potency is > 11.4 µM (inactive).
Take `COc1ccc(-n2c(=O)cnc3cnc(Oc4ccccc4)nc32)cc1`: the Potency is > 11.4 µM (inactive).
On the same count and under the same terms, in the case of `COc1ncc2nc(-c3cccc(C#N)c3)c(=O)n(CCC#N)c2n1` it was > 11.4 µM (inactive); in that of `CN(Cc1ccco1)c1ncnc2ccc(-c3cccc(C#N)c3)cc12`, > 11.4 µM (inactive).
In the case of `c1ccc(CNc2ccnc(-c3ccoc3)n2)cc1`, the Potency was > 11.4 µM (inactive).
Consider `COc1ncc2nc(-c3cc(F)cc(F)c3)c(=O)n(CCC#N)c2n1`, for which the Potency was > 11.4 µM (inactive).
On the same count and under the same terms, in the case of `Cc1nc2cnc(Nc3ccccc3)nc2n(C)c1=O` it was > 11.4 µM (inactive).
As for `COc1ccc(-n2c(=O)c(C)nc3cnc(Oc4ccccc4)nc32)cc1`, the Potency is > 11.4 µM (inactive).
Still for that read-out and setting: in the case of `COc1ccccc1CCn1c(=O)c(-c2cc(F)cc(F)c2)nc2cncnc21` it was > 11.4 µM (inactive).
On to `COc1cccc(-c2ccc3ncnc(NC4CCNCC4)c3c2)c1`, for which the Potency is > 11.4 µM (inactive).
The same measure, in the same setting: to `COc1cccc(-c2cc(NCc3cccs3)ncn2)c1` belongs > 11.4 µM (inactive); to `Cn1c(=O)c(-c2cc(F)cc(F)c2)nc2cnc(Oc3ccccc3)nc21`, > 11.4 µM (inactive); to `CNc1nc(-c2ccccc2Cl)nc2ccccc12`, 5.87 µM (active).
On to `O=C(O)C1CCN(c2ncnc3ccc(-c4ccccc4C(F)(F)F)cc23)CC1`, for which the Potency was > 11.4 µM (inactive).
Still for that read-out and setting: in the case of `CC(=O)NCCNc1nc(-c2ccccc2Cl)nc2ccccc12` it was > 11.4 µM (inactive).
Regarding `CN(C)c1ccc(-c2cncnc2NCc2cccs2)cc1`, the Potency was > 11.4 µM (inactive).
Same read-out and setting: in the case of `O=c1c(-c2ccc(F)cc2)nc2cnc(N3CCOCC3)nc2n1C[C@H]1CCCO1` it was > 11.4 µM (inactive).
On the same count and under the same terms, in the case of `Cc1cccc(CNc2ncncc2-c2cccc(C#N)c2)c1` it was > 11.4 µM (inactive); in that of `COc1ccc(Oc2ncc3nc(-c4ccc(OC)cc4)c(=O)n(Cc4cccs4)c3n2)cc1`, > 11.4 µM (inactive).
Same read-out and setting: to `Cc1cccc(CNc2ncncc2-c2ccc3c(c2)OCO3)c1` belongs > 11.4 µM (inactive); to `N#CCCn1c(=O)cnc2cnc(N3CCOCC3)nc21`, > 11.4 µM (inactive).
Regarding `COc1ncc2nc(-c3cccs3)c(=O)n(-c3ccccc3)c2n1`, the Potency was > 11.4 µM (inactive).
Same read-out and setting: to `COc1ccc2[nH]cc(CCNc3cc(-c4ccccc4C(F)(F)F)ncn3)c2c1` belongs > 11.4 µM (inactive).
The same measure, in the same setting: to `Cc1nc2cnc(Oc3cccc(Cl)c3)nc2n(CCC#N)c1=O` belongs > 11.4 µM (inactive); to `COc1ncc2ncc(=O)n(C)c2n1`, > 11.4 µM (inactive).
On the same count and under the same terms, in the case of `c1ccc2c(-n3ccnc3)nc(-c3ccoc3)nc2c1` it was > 11.4 µM (inactive); in that of `COc1cccc(-c2nccc(-n3ccnc3)n2)c1`, > 11.4 µM (inactive); in that of `CN(C)c1ccc(-c2cc(-n3ccnc3)ncn2)cc1`, > 11.4 µM (inactive).

Test system in a further test: not listed separately
The experiment in a line: AP1 Signaling Pathway (AID 357; active means well fitted curve in either direction with a large enough effect, not every such curve was filed as active;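 further: ME-180 reporter cells stimulated with EGF at its EC50 level; on the % scale 0 is the no-effect control and ±100 the full control effect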). The conditions noted are these: ME-180 (cervical carcinoma) AP-1-bla reporter, EGF-induced, beta-lactamase ratio, 5 h; at 7.69 µM (top of the series) unless noted. The essentials:
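Beta-lactamase reporter under AP-1 response element, ME-180 background. Stimulus: EC50 EGF. Compound exposure 5 h, 37 °C. Detection: CCF4, 2.5 h RT, 460/530 nm. Values: AC50 from titration.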
Take `Clc1ccccc1-c1nccc(-n2ccnc2)n1`: the activity change, negative = inhibition is -12.3% (inactive).
As for `Cc1cccc(CNc2ccnc(-c3ccoc3)n2)c1`, the activity change, negative = inhibition was 0.94% (inactive).
As for `c1nc(NC2CCNCC2)c2cc(-c3ccc4c(c3)OCO4)ccc2n1`, the activity change, negative = inhibition is 7.44% (inactive).
As for `O=c1c(-c2ccccc2)nc2cnc(Oc3ccccc3)nc2n1Cc1cccs1`, the activity change, negative = inhibition was -0.0665% (inactive).
On the same count and under the same terms, to `COc1ccc(-n2c(=O)c(-c3cn(C)c4ccccc34)nc3cnc(OC)nc32)cc1` belongs -6.77% (inactive); to `CN(C)c1ncc2ncc(=O)n(CCC#N)c2n1`, -12.7% (inactive); to `COc1ccccc1CNc1ncncc1-c1ccoc1`, -6.36% (inactive).
On the same count and under the same terms, in the case of `COc1ncc2ncc(=O)n(Cc3cccs3)c2n1` it was 1.19% (inactive); in that of `FC(F)(F)c1ccccc1-c1cc(N2CCNCC2)ncn1`, 10.3% (inactive).
On the same count and under the same terms, to `CC(=O)NCCNc1nc(-c2ccccc2C(F)(F)F)nc2ccccc12` belongs 3.94% (inactive); to `COc1ccccc1CNc1ccnc(-c2ccoc2)n1`, -2.58% (inactive); to `Cc1ccccc1-c1cncnc1Nc1ccc(F)cc1`, 15.1% (inactive).
Take `CN(Cc1ccco1)c1cc(-c2ccccc2Cl)ncn1`: the activity change, negative = inhibition was -3.34% (inactive).
Consider `COc1ccc(-n2c(=O)cnc3cnc(Oc4ccccc4)nc32)cc1`, for which the activity change, negative = inhibition is -8.13% (inactive).
Same read-out and setting: in the case of `COc1ncc2nc(-c3cccc(C#N)c3)c(=O)n(CCC#N)c2n1` it was -2.26% (inactive); in that of `CN(Cc1ccco1)c1ncnc2ccc(-c3cccc(C#N)c3)cc12`, 6.41% (inactive).
For the compound `c1ccc(CNc2ccnc(-c3ccoc3)n2)cc1`, the activity change, negative = inhibition was -4.42% (inactive).
For the compound `COc1ncc2nc(-c3cc(F)cc(F)c3)c(=O)n(CCC#N)c2n1`, the activity change, negative = inhibition was 2.61% (inactive).
Consider `Cc1nc2cnc(Nc3ccccc3)nc2n(C)c1=O`, for which the activity change, negative = inhibition was -16.6% (inactive).
On the same count and under the same terms, to `COc1ccc(-n2c(=O)c(C)nc3cnc(Oc4ccccc4)nc32)cc1` belongs -0.42% (inactive); to `COc1ccccc1CCn1c(=O)c(-c2cc(F)cc(F)c2)nc2cncnc21`, -3.28% (inactive).
Still for that read-out and setting: to `COc1cccc(-c2ccc3ncnc(NC4CCNCC4)c3c2)c1` belongs 2.29% (inactive); to `COc1cccc(-c2cc(NCc3cccs3)ncn2)c1`, 3.15% (inactive); to `Cn1c(=O)c(-c2cc(F)cc(F)c2)nc2cnc(Oc3ccccc3)nc21`, -7.91% (inactive).
As for `CNc1nc(-c2ccccc2Cl)nc2ccccc12`, the activity change, negative = inhibition was -4.05% (inactive).
Same read-out and setting: to `O=C(O)C1CCN(c2ncnc3ccc(-c4ccccc4C(F)(F)F)cc23)CC1` belongs -20.1% (inactive); to `CC(=O)NCCNc1nc(-c2ccccc2Cl)nc2ccccc12`, 22.6% (inactive); to `CN(C)c1ccc(-c2cncnc2NCc2cccs2)cc1`, -15.1% (inactive).
Still for that read-out and setting: to `O=c1c(-c2ccc(F)cc2)nc2cnc(N3CCOCC3)nc2n1C[C@H]1CCCO1` belongs 9.7% (inactive).
Still for that read-out and setting: to `Cc1cccc(CNc2ncncc2-c2cccc(C#N)c2)c1` belongs 0.377% (inactive); to `COc1ccc(Oc2ncc3nc(-c4ccc(OC)cc4)c(=O)n(Cc4cccs4)c3n2)cc1`, -28.2% (inactive); to `Cc1cccc(CNc2ncncc2-c2ccc3c(c2)OCO3)c1`, -0.728% (inactive).
On to `N#CCCn1c(=O)cnc2cnc(N3CCOCC3)nc21`, for which the activity change, negative = inhibition was -13.7% (inactive).
Regarding `COc1ncc2nc(-c3cccs3)c(=O)n(-c3ccccc3)c2n1`, the activity change, negative = inhibition was -4.36% (inactive).
Same read-out and setting: to `COc1ccc2[nH]cc(CCNc3cc(-c4ccccc4C(F)(F)F)ncn3)c2c1` belongs -26.7% (inactive).
As for `Cc1nc2cnc(Oc3cccc(Cl)c3)nc2n(CCC#N)c1=O`, the activity change, negative = inhibition was -16% (inactive).
On the same count and under the same terms, in the case of `COc1ncc2ncc(=O)n(C)c2n1` it was -3.14% (inactive).
Still for that read-out and setting: in the case of `c1ccc2c(-n3ccnc3)nc(-c3ccoc3)nc2c1` it was -13.9% (inactive); in that of `COc1cccc(-c2nccc(-n3ccnc3)n2)c1`, 9.38% (inactive).
Same read-out and setting: in the case of `CN(C)c1ccc(-c2cc(-n3ccnc3)ncn2)cc1` it was 2.17% (inactive).
